Reference: the supplement of paper PMC7411054
Structures can show the parent of a compound that is named as a salt.

Legend:
Assay in all cases: phenotypically active (imaging signature differs from DMSO and reproducible) at any of 0.3-9 uM (binary (1 = active, 0 = inactive)); higher = active
Conditions in all cases: treatment time: 24 h
[1] = tested on: A549-ACTB-RAB5A
Summary of the method: (§1)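 Fifteen reporter lines derived from A549, HepG2 and WPMY1 cells by gene editing, carrying BFP for segmentation plus GFP and RFP/FusionRed markers, were exposed to 0.3, 1, 3 or 9 µM for 24 h in four wells each and imaged live. Live-cell features from each well were normalised to solvent control wells. A well set counted as deviating when ≥3 of 4 wells lay beyond the 95th percentile of control Euclidean distances, and as reproducible when the median replicate Pearson correlation exceeded the 95th percentile of non-replicates. Phenotypic activity was assigned only when both criteria were met.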

[2] = tested on: A549-CANX-COX4
Summary of the method: as §1

[3] = tested on: A549-GM130-SQSTM1
Summary of the method: as §1

[4] = tested on: A549-TP53BP1-CLTA
Summary of the method: as §1

[5] = tested on: A549-TUBA1B-RELA
Summary of the method: as §1

[6] = tested on: HepG2-ACTB-RAB5A
Summary of the method: as §1

[7] = tested on: HepG2-CANX-COX4
Summary of the method: as §1

[8] = tested on: HepG2-GM130-SQSTM1
Summary of the method: as §1

[9] = tested on: HepG2-TP53BP1-CLTA
Summary of the method: as §1

[10] = tested on: HepG2-TUBA1B-RELA
Summary of the method: as §1

[11] = tested on: WPMY1-ACTB-RAB5A
Summary of the method: as §1

[12] = tested on: WPMY1-CANX-COX4
Summary of the method: as §1

[13] = tested on: WPMY1-GM130-SQSTM1
Summary of the method: as §1

[14] = tested on: WPMY1-TP53BP1-CLTA
Summary of the method: as §1

[15] = tested on: WPMY1-TUBA1B-RELA
Summary of the method: as §1

Measured: phenotypically active

CCCSc1nc2c(c(=O)n1-c1ccccc1)SCC2
inactive: [1] 0 | [2] 0 | [3] 0 | [4] 0 | [5] 0 | [6] 0 | [7] 0 | [8] 0 | [9] 0 | [10] 0 | [11] 0 | [12] 0 | [13] 0 | [14] 0 | [15] 0

CCCCCN(C)CCC(O)(P(=O)(O)O)P(=O)(O)O [ibandronate]
inactive: [1] 0 | [2] 0 | [3] 0 | [4] 0 | [5] 0 | [6] 0 | [7] 0 | [8] 0 | [9] 0 | [10] 0 | [11] 0 | [12] 0 | [13] 0 | [14] 0 | [15] 0

Nc1ccc(O)c(C(=O)O)c1 [mesalazine]
inactive: [1] 0 | [2] 0 | [3] 0 | [4] 0 | [5] 0 | [6] 0 | [7] 0 | [8] 0 | [9] 0 | [10] 0 | [11] 0 | [12] 0 | [13] 0 | [14] 0 | [15] 0

C[n+]1cccc(C(=O)O)c1 [Trigonelline hydrochloride]
inactive: [1] 0 | [2] 0 | [3] 0 | [4] 0 | [5] 0 | [6] 0 | [7] 0 | [8] 0 | [9] 0 | [10] 0 | [11] 0 | [12] 0 | [13] 0 | [14] 0 | [15] 0

O=C(c1cccc(Br)c1)N1CCC(N2CCCC2)CC1 [UNC 926 hydrochloride]
inactive: [1] 0 | [2] 0 | [3] 0 | [4] 0 | [5] 0 | [6] 0 | [7] 0 | [8] 0 | [9] 0 | [10] 0 | [11] 0 | [12] 0 | [13] 0 | [14] 0 | [15] 0

Oc1cc(O)c2c(c1)O[C@H](c1ccc(O)c(O)c1)[C@@H](O)C2 [Epicatechin-(-)]
inactive: [1] 0 | [2] 0 | [3] 0 | [4] 0 | [5] 0 | [6] 0 | [7] 0 | [8] 0 | [9] 0 | [10] 0 | [11] 0 | [12] 0 | [13] 0 | [14] 0 | [15] 0

NS(=O)(=O)c1cc2c(cc1Cl)NC(C1CC3C=CC1C3)NS2(=O)=O (stereo not given) [cyclothiazide]
inactive: [1] 0 | [2] 0 | [3] 0 | [4] 0 | [5] 0 | [6] 0 | [7] 0 | [8] 0 | [9] 0 | [10] 0 | [11] 0 | [12] 0 | [13] 0 | [14] 0 | [15] 0

N=C(N)Nc1nc(CSCCC(=N)NS(N)(=O)=O)cs1 [famotidine]
inactive: [1] 0 | [2] 0 | [3] 0 | [4] 0 | [5] 0 | [6] 0 | [7] 0 | [8] 0 | [9] 0 | [10] 0 | [11] 0 | [12] 0 | [13] 0 | [14] 0 | [15] 0

NC1=NCC2c3ccccc3Cc3ccccc3N12 (stereo not given) [epinastine]
inactive: [1] 0 | [2] 0 | [3] 0 | [4] 0 | [5] 0 | [6] 0 | [7] 0 | [8] 0 | [9] 0 | [10] 0 | [11] 0 | [12] 0 | [13] 0 | [14] 0 | [15] 0

CCC(CC)(NC(=O)C(C)C)C(=O)N[C@@H](CCCNC(=N)N)C(=O)NC1(C(=O)NC(c2ccc(F)cc2)c2ccc(F)cc2)CCCC1
inactive: [1] 0 | [2] 0 | [3] 0 | [4] 0 | [5] 0 | [6] 0 | [7] 0 | [8] 0 | [9] 0 | [10] 0 | [11] 0 | [12] 0 | [13] 0 | [14] 0 | [15] 0

CO[C@@]12[C@H](COC(N)=O)C3=C(C(=O)C(C)=C(N)C3=O)N1C[C@@H]1N[C@@H]12 [mitomycin]
inactive: [1] 0 | [2] 0 | [3] 0 | [4] 0 | [5] 0 | [6] 0 | [7] 0 | [8] 0 | [9] 0 | [10] 0 | [11] 0 | [12] 0 | [13] 0 | [14] 0 | [15] 0

N=C(N)NN=Cc1c(Cl)cccc1Cl [guanabenz]
inactive: [1] 0 | [2] 0 | [3] 0 | [4] 0 | [5] 0 | [6] 0 | [7] 0 | [8] 0 | [9] 0 | [10] 0 | [11] 0 | [12] 0 | [13] 0 | [14] 0 | [15] 0

OC[C@H]1O[C@@H](Oc2ccc(O)cc2)[C@H](O)[C@@H](O)[C@@H]1O [Arbutin]
inactive: [1] 0 | [2] 0 | [3] 0 | [4] 0 | [5] 0 | [6] 0 | [7] 0 | [8] 0 | [9] 0 | [10] 0 | [11] 0 | [12] 0 | [13] 0 | [14] 0 | [15] 0

COC(=O)c1c(C)cc(OC(=O)c2c(C)cc(O)c(C=O)c2O)c(C)c1O [Atranorin]
inactive: [1] 0 | [2] 0 | [3] 0 | [4] 0 | [5] 0 | [6] 0 | [7] 0 | [8] 0 | [9] 0 | [10] 0 | [11] 0 | [12] 0 | [13] 0 | [14] 0 | [15] 0
